Measured values published in the supplement of paper PMC11006884.
About 6,500 targets were measured; listed, in parts, are those with a hit and a random draw of the rest. About 2% of all pairs of compound and target were hits.

compound: COC(=O)C#Cc1ccccc1 [methyl 3-phenylpropiolate]; assay: log2 ratio of iodoacetamide-alkyne labeling of the cysteine site, DMSO over compound (competition); higher = stronger covalent engagement of the cysteine by the compound, active = 1 or more; conditions: 500 µM; treatment time 1 h; system: HEK293T cell lysate
How it was run: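 Three replicates, each with duplicate channels, were prepared from HEK293T lysate (2 mg/mL) treated with vehicle or electrophile at 500 µM for 1 h at ambient temperature. Iodoacetamide alkyne was then applied for 1 h, and samples were clicked to sCIP-TMT reagents, pooled, trypsin-digested overnight at 37 °C, enriched on streptavidin, acid-eluted and analysed on Orbitrap Eclipse LC-MS/MS with FAIMS, with FragPipe quantification. The log2 competition ratio per cysteine is the mean control-channel divided by the mean compound-channel reporter intensity. Cysteines quantified in only one replicate were left out.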

Chain of UniProt Q8IX12 (Q8IX12 whole entry, looked up): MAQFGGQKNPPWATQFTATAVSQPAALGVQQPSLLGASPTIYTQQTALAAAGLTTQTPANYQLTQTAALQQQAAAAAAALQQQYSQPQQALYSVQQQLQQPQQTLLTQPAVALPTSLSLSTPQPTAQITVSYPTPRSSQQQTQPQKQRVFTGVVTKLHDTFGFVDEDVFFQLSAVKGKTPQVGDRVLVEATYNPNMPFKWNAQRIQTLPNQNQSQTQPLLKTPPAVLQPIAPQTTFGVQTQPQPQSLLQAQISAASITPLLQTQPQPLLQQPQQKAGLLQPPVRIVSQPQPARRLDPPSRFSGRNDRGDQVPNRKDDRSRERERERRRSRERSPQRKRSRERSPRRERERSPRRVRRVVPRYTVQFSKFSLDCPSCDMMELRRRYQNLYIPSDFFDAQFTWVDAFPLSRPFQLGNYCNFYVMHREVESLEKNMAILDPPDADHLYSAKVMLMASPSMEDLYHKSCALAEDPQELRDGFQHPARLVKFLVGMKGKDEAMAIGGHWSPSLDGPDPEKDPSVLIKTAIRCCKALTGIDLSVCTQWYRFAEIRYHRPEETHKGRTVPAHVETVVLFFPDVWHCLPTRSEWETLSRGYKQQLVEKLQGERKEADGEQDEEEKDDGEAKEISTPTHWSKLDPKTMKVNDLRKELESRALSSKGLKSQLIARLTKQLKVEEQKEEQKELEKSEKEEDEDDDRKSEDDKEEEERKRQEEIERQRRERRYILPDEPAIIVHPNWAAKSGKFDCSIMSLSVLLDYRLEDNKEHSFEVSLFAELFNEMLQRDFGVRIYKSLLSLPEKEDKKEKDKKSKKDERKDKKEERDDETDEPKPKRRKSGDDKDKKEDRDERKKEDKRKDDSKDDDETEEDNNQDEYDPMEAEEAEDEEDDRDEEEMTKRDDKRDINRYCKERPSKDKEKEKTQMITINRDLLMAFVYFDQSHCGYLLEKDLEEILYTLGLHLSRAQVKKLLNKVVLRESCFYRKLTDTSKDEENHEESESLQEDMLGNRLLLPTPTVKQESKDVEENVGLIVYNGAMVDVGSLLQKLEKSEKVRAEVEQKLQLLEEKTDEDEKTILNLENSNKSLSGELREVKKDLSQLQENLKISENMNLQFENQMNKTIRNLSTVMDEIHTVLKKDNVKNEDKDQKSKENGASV
Chain of UniProt Q66GS9 (Q66GS9 whole entry): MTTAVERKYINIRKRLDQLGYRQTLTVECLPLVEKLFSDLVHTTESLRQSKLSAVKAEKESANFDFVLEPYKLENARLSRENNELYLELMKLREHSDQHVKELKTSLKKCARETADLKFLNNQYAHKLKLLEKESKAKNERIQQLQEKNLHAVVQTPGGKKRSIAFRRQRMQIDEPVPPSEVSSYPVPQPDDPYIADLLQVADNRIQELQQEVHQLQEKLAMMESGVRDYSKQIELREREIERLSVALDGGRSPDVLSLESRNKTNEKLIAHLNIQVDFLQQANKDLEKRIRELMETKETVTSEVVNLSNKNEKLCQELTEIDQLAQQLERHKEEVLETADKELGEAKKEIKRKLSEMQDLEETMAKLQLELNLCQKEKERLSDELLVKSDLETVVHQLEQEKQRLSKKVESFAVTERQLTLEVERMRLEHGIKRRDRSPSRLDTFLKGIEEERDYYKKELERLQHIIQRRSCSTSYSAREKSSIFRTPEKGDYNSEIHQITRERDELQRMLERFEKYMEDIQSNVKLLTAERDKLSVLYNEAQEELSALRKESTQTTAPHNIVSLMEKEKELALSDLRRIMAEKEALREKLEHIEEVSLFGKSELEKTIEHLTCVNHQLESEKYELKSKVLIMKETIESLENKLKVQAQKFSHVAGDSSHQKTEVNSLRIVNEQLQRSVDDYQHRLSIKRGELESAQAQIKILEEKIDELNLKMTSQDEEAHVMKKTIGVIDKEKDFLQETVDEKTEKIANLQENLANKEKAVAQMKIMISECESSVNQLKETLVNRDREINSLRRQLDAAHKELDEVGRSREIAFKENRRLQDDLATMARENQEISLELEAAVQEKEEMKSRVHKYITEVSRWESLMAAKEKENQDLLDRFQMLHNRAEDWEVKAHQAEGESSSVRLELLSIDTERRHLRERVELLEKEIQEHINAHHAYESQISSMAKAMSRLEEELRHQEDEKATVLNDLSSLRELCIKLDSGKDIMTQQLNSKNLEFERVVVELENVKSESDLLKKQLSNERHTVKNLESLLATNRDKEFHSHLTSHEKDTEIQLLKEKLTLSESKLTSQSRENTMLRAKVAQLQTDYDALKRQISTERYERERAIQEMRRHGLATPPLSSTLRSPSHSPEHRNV
Chain of UniProt Q6ZU80 (Q6ZU80 whole entry): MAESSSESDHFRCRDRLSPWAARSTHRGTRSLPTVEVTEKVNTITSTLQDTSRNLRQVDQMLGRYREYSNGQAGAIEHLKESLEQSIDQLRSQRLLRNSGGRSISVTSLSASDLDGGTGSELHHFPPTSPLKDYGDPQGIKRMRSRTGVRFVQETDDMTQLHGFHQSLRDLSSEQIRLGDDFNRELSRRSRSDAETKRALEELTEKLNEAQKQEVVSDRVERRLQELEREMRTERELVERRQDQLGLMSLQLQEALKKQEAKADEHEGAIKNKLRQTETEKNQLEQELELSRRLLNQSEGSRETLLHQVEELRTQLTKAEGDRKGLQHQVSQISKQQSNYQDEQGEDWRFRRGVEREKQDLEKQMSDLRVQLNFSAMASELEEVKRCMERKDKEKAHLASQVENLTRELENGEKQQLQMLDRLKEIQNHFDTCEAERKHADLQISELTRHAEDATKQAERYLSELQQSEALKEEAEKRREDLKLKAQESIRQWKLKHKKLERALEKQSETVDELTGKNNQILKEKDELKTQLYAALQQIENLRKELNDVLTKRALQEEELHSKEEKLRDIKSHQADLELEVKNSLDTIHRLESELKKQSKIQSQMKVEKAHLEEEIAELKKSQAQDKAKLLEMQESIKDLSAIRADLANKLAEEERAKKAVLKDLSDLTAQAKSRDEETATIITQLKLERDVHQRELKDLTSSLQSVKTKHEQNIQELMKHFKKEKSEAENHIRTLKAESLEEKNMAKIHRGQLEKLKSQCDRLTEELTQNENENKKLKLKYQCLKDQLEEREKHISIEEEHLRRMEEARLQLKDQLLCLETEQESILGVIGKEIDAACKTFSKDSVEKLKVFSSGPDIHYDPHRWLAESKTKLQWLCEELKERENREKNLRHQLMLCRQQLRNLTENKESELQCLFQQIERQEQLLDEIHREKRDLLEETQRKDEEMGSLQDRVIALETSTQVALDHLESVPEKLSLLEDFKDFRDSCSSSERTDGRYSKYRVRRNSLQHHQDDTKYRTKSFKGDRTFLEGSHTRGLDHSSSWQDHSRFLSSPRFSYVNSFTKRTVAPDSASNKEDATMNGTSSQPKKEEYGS
Chain of UniProt Q86V48 (Q86V48 whole entry, looked up): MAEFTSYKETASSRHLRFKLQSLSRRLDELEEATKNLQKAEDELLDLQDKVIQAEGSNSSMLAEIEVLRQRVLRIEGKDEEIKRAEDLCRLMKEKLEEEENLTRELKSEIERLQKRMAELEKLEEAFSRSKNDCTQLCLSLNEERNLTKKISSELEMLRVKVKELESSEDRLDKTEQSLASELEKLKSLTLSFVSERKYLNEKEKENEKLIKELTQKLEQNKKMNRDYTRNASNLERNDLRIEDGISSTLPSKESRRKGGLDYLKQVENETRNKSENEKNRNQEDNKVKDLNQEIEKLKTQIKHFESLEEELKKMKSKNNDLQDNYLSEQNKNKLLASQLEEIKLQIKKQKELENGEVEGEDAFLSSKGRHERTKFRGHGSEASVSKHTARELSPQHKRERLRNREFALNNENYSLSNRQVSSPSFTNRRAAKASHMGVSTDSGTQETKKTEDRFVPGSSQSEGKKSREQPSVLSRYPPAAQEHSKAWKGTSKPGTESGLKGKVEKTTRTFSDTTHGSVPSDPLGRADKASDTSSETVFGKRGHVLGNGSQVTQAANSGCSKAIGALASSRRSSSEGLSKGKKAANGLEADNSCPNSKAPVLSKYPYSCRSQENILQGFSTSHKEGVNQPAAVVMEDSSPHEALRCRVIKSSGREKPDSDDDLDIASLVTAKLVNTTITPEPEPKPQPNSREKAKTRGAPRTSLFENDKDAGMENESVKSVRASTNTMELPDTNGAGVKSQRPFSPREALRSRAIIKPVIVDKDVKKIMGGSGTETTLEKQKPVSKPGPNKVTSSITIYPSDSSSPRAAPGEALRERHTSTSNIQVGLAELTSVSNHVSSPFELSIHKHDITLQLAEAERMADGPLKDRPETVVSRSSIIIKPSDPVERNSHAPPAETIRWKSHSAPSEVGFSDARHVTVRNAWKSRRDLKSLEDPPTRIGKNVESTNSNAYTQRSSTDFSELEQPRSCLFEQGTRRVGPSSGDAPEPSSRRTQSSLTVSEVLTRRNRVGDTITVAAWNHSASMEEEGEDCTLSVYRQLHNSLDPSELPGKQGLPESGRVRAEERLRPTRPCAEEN
Chain of UniProt Q969E8 (Q969E8 whole entry): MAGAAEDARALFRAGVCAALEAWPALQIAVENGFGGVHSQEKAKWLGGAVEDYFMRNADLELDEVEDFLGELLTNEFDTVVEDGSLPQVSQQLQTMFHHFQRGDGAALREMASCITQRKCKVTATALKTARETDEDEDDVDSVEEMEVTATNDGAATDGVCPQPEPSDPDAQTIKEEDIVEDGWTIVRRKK

Target | log2 ratio of iodoacetamide-alkyne labeling
UniProt Q92888_C892 | 0.0678 (inactive)
RANBP9 C610 (UniProt Q96S59) | 0.53 (inactive)
UniProt Q7Z4H7_C885 | 0.286 (inactive)
FBXO30 C317 (UniProt Q8TB52) | 0.564 (inactive)
NCAPH2 C342 (UniProt Q6IBW4) | 1.07 (active)
NAT14 C108 (UniProt Q8WUY8) | 1.05 (active)
AKT1S1 C61 (UniProt Q96B36) | 0.266 (inactive)
MYBBP1A C1031 (UniProt Q9BQG0) | 0.225 (inactive)
MTHFD1L C778 (UniProt Q6UB35) | 1.1 (active)
CEP135 C316 (UniProt Q66GS9) | 0.0231 (inactive)
ANKRD40 C209 (UniProt Q6AI12) | 0.466 (inactive)
CEP128 C915 (UniProt Q6ZU80) | 0.335 (inactive)
TSR2 C17 (UniProt Q969E8) | 0.599 (inactive)
RNF25 C360 (UniProt Q96BH1) | 1.07 (active)
UBR4 C1450 (UniProt Q5T4S7) | 0.138 (inactive)
KTN1 C1105 (UniProt Q86UP2) | 0.28 (inactive)
LUZP1 C969 (UniProt Q86V48) | 1.01 (active)

Target | log2 ratio of iodoacetamide-alkyne labeling
SLFN11 C6 (UniProt Q7Z7L1) | 0.329 (inactive)
SECISBP2 C719 (UniProt Q96T21) | -0.258 (inactive)
ZNF318 C1559 (UniProt Q5VUA4) | 0.605 (inactive)
USP28 C142 (UniProt Q96RU2) | 1.47 (active)
CCAR1 C579 (UniProt Q8IX12) | 0.0854 (inactive)
PDCD6IP C40 (UniProt Q8WUM4) | 0.812 (inactive)
CPPED1 C54 (UniProt Q9BRF8) | 1.01 (active)
UniProt Q6PJG6_C720 | 0.324 (inactive)
TET2 C332 (UniProt Q6N021) | 0.594 (inactive)
SMARCC1 C164 (UniProt Q92922) | 0.146 (inactive)
TBC1D15 C686 (UniProt Q8TC07) | 0.635 (inactive)
GSTCD C335 (UniProt Q8NEC7) | 0.19 (inactive)
NOC3L C683 (UniProt Q8WTT2) | 0.191 (inactive)
UniProt Q8NFC6_C686 | 0.47 (inactive)
DHX29 C1025 (UniProt Q7Z478) | 0.0649 (inactive)
CCT7 C158 (UniProt Q99832) | 0.152 (inactive)
LPP C468 (UniProt Q93052) | 0.118 (inactive)
